Assay outcomes: PubChem, National Center for Advancing Translational Sciences (NCATS)
The list is not random: actives were taken first. Their share in the collection is about 18%.
CtBP-E1A inh – blocks the CtBP interaction with E1A; AlphaScreen GST-E1A/His-CtBP binding, 1536-well; active compounds read low; activity change, % (no concentration beside the values); 340,000 tested, 0.49% active; in the data active means activity change below about -65%; inconclusive means mostly about -30% to -63%
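Steps: dispense buffer (Tris pH 8.0, NaCl 300 mM, TCEP 1 mM, BSA, Tween 20); add 5X protein mix (GST-E1A, His-CtBP, 125 nM each); pin 23 nL compound; 2 h at 37 °C, dark; add 5X beads (50 ug/mL); 1 h; read.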
Six1-Eya2 blk – blocks human Six1 binding to Eya2 | Q15475+O00167 | AlphaScreen GST-Six1/His-Eya2 binding, biochemical; active compounds read low | activity change, % (test concentration not listed) | 360,000 tested, 0.56% active | AID 651725; in the data active means activity change below about -65%; inconclusive means mostly about -30% to -63%
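AlphaScreen with GST-Six1 and His-Eya2 (5X mix: 250 nM and 500 nM), glutathione donor and nickel acceptor beads; buffer 50 mM Tris pH 8.0, 300 mM NaCl, 1 mM TCEP; 1 h at 37 C in the dark.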
TDP1 cell CPT – growth inhibition of DT40 Tdp1-/-;hTDP1 cells with camptothecin (screen for TDP1 inhibitors) | chicken DT40 Tdp1-/-;hTDP1 cells + 20 nM CPT, ATP luminescence, 48 h | Potency, µM (series often up to 46.2 µM), hits mostly inhibitors | 420,000 tested, 12% active | AID 686979; further: nearly all actives have a fitted effect of over 55% in size
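Cell growth measured by CellTiter-Glo luminescence after a minimum 48 h, 37 C compound exposure with 20 nM CPT in Tdp1-knockout DT40 cells stably expressing hTDP1, seeded 400/well; qHTS titration format.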
TDP1 inh – inhibitors of human tyrosyl-DNA phosphodiesterase TDP1. Q9NUW8. recombinant TDP1, AlphaScreen DNA substrate cleavage. Potency, µM (series often up to 130 µM), hits mostly inhibitors. 350,000 tested, 0.28% active. AID 485290; further: nearly all actives have a fitted effect of over 40% in size
Target sequence (Q9NUW8 whole entry, looked up): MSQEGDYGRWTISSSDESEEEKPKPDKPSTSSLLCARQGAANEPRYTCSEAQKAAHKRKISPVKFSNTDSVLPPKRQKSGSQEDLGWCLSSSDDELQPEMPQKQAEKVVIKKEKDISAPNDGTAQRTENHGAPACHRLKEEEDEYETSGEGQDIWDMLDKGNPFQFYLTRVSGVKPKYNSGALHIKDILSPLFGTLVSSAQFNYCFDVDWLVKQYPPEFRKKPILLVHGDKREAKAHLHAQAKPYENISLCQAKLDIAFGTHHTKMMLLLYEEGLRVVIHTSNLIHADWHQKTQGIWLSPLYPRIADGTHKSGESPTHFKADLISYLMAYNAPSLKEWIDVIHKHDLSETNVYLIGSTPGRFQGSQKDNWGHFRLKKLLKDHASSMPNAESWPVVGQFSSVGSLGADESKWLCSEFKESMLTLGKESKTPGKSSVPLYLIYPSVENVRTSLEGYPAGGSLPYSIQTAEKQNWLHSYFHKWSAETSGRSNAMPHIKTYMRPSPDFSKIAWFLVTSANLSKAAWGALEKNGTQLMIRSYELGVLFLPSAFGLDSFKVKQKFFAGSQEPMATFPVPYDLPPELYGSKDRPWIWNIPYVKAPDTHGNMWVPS
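Tdp1 1 nM final; 15 min RT w/ cpd; substrate 15 nM, 5 min; beads 10 ug/ml, 10 min; AlphaScreen read. Neg ctrl: no enzyme.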
DT40 TDP1 no CPT – qHTS for Inhibitors of human tyrosyl-DNA phosphodiesterase 1 (TDP1): qHTS in cells in absence of CPT | DT40 Tdp1-/- hTDP1 cells, no CPT, ATP luminescence, 48 h | 420,000 tested, 15% active | Potency, µM (top dose mostly 46.2 µM), actives largely listed as inhibitors; further: nearly all actives have a fitted effect of over 55% in size
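Seeded 400 DT40-hTDP1 cells/well (vehicle DMSO, no 20 nM CPT); pinned compounds; ≥48 hr at 37 °C; CellTiter-Glo luminescence as viability measure.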
IL1B secr inh – inhibitors of inflammasome signaling (IL-1 beta secretion); THP-1 LPS/ATP IL-1B secretion, AlphaLISA, 16 h; active compounds read low; activity change, % at 57.5 µM; 360,000 tested, 4.7% active; in the data active means activity change below about -50%; inconclusive means mostly about -30% to -49%
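THP-1 cells pretreated 1 hr with compounds (up to 57.5 uM final), then stimulated with LPS (250 ng/mL final) plus ATP (1.25 mM final); secreted IL-1B measured by AlphaLISA after 16 hr, decreased signal indicating inhibition.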
Hits are given with their value; n = inactive; u = inconclusive; x = no result given; ! = repeats disagree. Unless noted, the call rests on the fitted dose curve; in most records, active means well fitted curve in the direction sought with a large enough effect; inconclusive means small, poorly fitted or top-dose-only effect, or another doubt; inactive means no such curve, though single readings can be large; an effect the other way counts as inactive or inconclusive.

SMILES	CtBP-E1A inh	Six1-Eya2 blk	TDP1 cell CPT	TDP1 inh	DT40 TDP1 no CPT	IL1B secr inh
COc1ccc(S(=O)(=O)NCC(c2ccc3c(c2)OCO3)N2CCOCC2)cc1C (centres undefined)	n	n	n	n	u	n
Fc1ccccc1CSc1nc2ncc(Br)cc2[nH]1	n	n	n	n	n	n
CC1=Nc2cc(C(=O)NCCCN3CCOCC3)ccc2Sc2c(C)ccc(C)c21	n	n	u	n	u	-73
COc1ccc2[nH]cc(C(=O)CN3CC(C)CC(C)C3)c2c1 (centres undefined)	n	n	n	x	n	n
Cc1ccc(S(=O)(=O)N2CCN(c3nc(CN4CCCC4)nc4sc(C)c(C)c34)CC2)cc1	n	n	u	n	u	u
Brc1cccc(C2CC(c3ccccc3)n3nnnc3N2)c1 (centres undefined)	n	n	n	n	u	n
COC(=O)C1=C(C(=O)OC)[C@]2([C@H]3CCCCN[C@@H](Cc4ccccc4)C(=O)N3Cc3ccccc3)C=C[C@H]1O2	x	n	5.8µM	n	6.5µM	n
COC(=O)Cn1c(=NC(=O)C2COc3ccccc3O2)sc2cc(S(N)(=O)=O)ccc21 (centres undefined)	n	n	u	n	18.4µM	-52.5
O=C(Nc1nnc(S(=O)(=O)N2CCCCCC2)s1)c1ccccc1Br	n	n	n	n	n	n
O=C(NC1CC(=O)N(c2cccc(F)c2)C1)N1CCN(C(=O)c2ccco2)CC1 (centres undefined)	n	n	n	n	n	n
CC(C)(C)c1ccc(OCC(=O)NNC(=S)NC(=O)c2ccccc2[N+](=O)[O-])c(Br)c1	n	n	23.1µM	n	16.4µM	n
O=C(O)c1cc(Nc2nc(N3CCOCC3)nc(N3CCOCC3)n2)ccc1Cl	n	n	n	n	n	n
Cc1ccc2cccc(NC(=O)c3ccc(-c4ccc(Br)cc4)o3)c2n1	x	x	n	n	n	x
O=C1CCCC(=O)N1c1ccc(O)cc1	n	n	n	n	n	n
Cc1cc(C)c2cc(C#N)c(NCCNC(=O)c3ccccc3)nc2c1	n	n	u	x	u	n
COc1ccc(/C(O)=C2/C(=O)C(=O)N(CC3CCCO3)C2c2cccc(O)c2)cc1 (centres undefined)	n	n	n	n	n	n
CCC(=O)Nc1ccc(C(=O)CSc2nnc(-c3ccc(NS(=O)(=O)CC)cc3)o2)cc1OC	n	n	1.6µM	x	1.2µM	n
Oc1ccc(C=NN=C2c3ccccc3-c3ccccc32)c(O)c1	n	u	u	x	14.6µM	-57.9
Cc1ccc(S(=O)(=O)NC2CC(C)(C)NC(C)(C)C2)cc1	n	n	n	x	n	n
O=C(c1[nH]ncc1-c1cccc(Br)c1)C1CO1 (centres undefined)	n	n	1.6µM	n	1.8µM	-96
CSc1ccc(S(=O)(=O)N2CCC(C(=O)NCc3ccccn3)CC2)cc1	n	n	n	n	n	n
O=C(Cn1c(-c2cccs2)cc2cc(Cl)ccc21)N1CCN(c2ccccc2)CC1	x	x	u	n	n	x
CC(C)(C)S(=O)N1Cc2cc(C(=O)NCc3ccc4c(c3)OCO4)nc(-c3cccc(-c4ccccc4)c3)c2[C@@H]1CCO (some centres undefined)	n	n	23µM	x	u	n
C(=NN=C(NN=Cc1cccs1)NN=Cc1cccs1)c1cccs1	n	n	5.2µM	x	2.9µM	n
Cc1oc(-c2ccccc2)nc1C(=O)OCC(=O)NC(=O)NCC(C)C	n	n	n	n	n	n
SMILES	CtBP-E1A inh	Six1-Eya2 blk	TDP1 cell CPT	TDP1 inh	DT40 TDP1 no CPT	IL1B secr inh
COc1ccc(CCC2=NCCN2C(CC(C)C)c2nc3ccccc3[nH]2)cc1 (centres undefined)	n	n	21µM	x	16µM	n
CSc1nnc(CNS(=O)(=O)c2ccc(F)cc2F)n1-c1ccccc1C	x	x	u	x	n	x
COc1cc(OC)c(C2Nc3cccc4cccc(c34)N2)c(OC)c1	n	n	21µM	x	15µM	n
Cc1cccc(C)c1NC(=O)C(c1ccccc1OC(F)(F)F)N1CCN(c2ccc(F)cc2)CC1 (centres undefined)	n	n	u	x	u	n
CCCCCCCC(=O)NC(Nc1ccc(S(N)(=O)=O)cc1)C(Cl)(Cl)Cl (centres undefined)	n	n	u	n	21µM	n
COc1ccc(NC(=O)CSc2nnc(NC(=O)NC3CCCCC3)s2)cc1OC	x	x	u	n	u	x
COc1cccc(C(=O)NCC2(c3ccccc3)CCCC2)c1	n	n	u	n	14.6µM	u
CCCNc1nc(Nc2ccc([N+](=O)[O-])cc2)nc(N2CCOCC2)n1	x	x	13µM	x	14µM	x
O=C(Cn1c(-c2ccccc2)c[n+]2ccsc12)c1ccc(Br)cc1	n	n	7.3µM	n	3.3µM	-86
NC(=O)c1ccc(NC(=O)C#Cc2ccccc2)cc1	n	n	u	n	8.2µM	-101.0
C=CCn1c(CNC(=O)c2cccs2)nnc1SCc1ccc(Cl)cc1Cl	n	n	u	n	u	u
COc1ccc(CN2CCC(CO)(CCOc3ccccc3)CC2)cc1C	n	n	u	n	u	-72
C[C@]12CCC3C(CC[C@H]4CCCC[C@]34C)C1CC[C@@]2(O)CNCCO (some centres undefined)	n	n	13µM	x	u	n
CN(C(=S)NC(=O)CCCOc1ccc(Cl)cc1Cl)c1ccccc1	n	n	u	n	16µM	n
CCOC(=O)CSc1nnc(-c2c[nH]c3ccccc23)o1	n	n	n	n	n	-93
Cc1ccc(Cl)cc1-n1ncc2c(NCCc3ccccc3)ncnc21	x	x	16µM	n	21µM	x
C=CCn1c(C)cc(C(=O)COC(=O)C2CC(=O)N(CCc3ccc(OC)c(OC)c3)C2)c1C (centres undefined)	n	n	n	n	n	n
O=C(C1CC(=O)N(C2CCCC2)C1)N1CCN(c2cccc(Cl)c2)CC1 (centres undefined)	n	n	18µM	n	23µM	n
O=C(Cc1cccs1)Nc1nnc(SCc2ccc(C(F)(F)F)cc2)s1	n	n	14.6µM	n	u	n
